Several values for one entry are separate records, joined by “and”; a condition that tells them apart may be missing. Equal entries are not always repeated. Records with an inconclusive call do not appear. Activity calls are given as the source filed them. Unless noted, no rule for the calls is given here.
Assays:
[1] = qHTS assay for cell viability of the p53RE-bla HCT-116 cell line (AID 743292; active = well fitted curve in the direction sought with a large enough effect; an effect the other way counts as inactive or inconclusive; also: nearly all actives have a fitted effect of over 55% in size; also: potency is read from the fitted curve at half-maximal effect)
Procedure, shortened: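 Quantitative high-throughput format: compounds in DMSO were pinned onto p53RE-bla HCT-116 cells (4,000/well) and incubated 16 h at 37 C. Total intracellular ATP, read by CellTiter-Glo luminescence, reflects viable cell number.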

[2] = qHTS profiling of the MIPE4 collection as inhibitors of Plasmodium falciparum (3D7) proliferation (AID 743344);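 also: scaled between DMSO vehicle wells and 0.29 µM artemisinin as full inhibition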; conditions: P. falciparum 3D7 in erythrocytes, SYBR Green DNA fluorescence, 72 h; at 28.5 µM (top of the series) unless noted
Procedure, shortened: (§1)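 Parasite DNA was quantified by SYBR Green I fluorescence (ex 485, em 535 nm) after overnight lysis in saponin/Triton buffer at room temperature. Cultures at 0.3% parasitemia and 2.5% hematocrit were first exposed to compound for 72 h at 37 C; signals were normalised to artemisinin (0.29 uM) and vehicle wells.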

[3] = qHTS profiling of the MIPE4 collection as inhibitors of Plasmodium falciparum (DD2) proliferation (AID 743345); conditions: P. falciparum Dd2 in erythrocytes, SYBR Green DNA, 72 h; at 28.5 µM (top of the series) unless noted
Procedure, shortened: as §1

[4] = qHTS profiling of the MIPE4 collection as inhibitors of Plasmodium falciparum (DD2) proliferation (Rep 2) (AID 743346); conditions: P. falciparum Dd2 in erythrocytes, SYBR Green DNA, 72 h; at 28.5 µM (top of the series) unless noted
Procedure, shortened: as §1

[5] = qHTS profiling of the MIPE4 collection as inhibitors of Plasmodium falciparum (HB3) proliferation (AID 743347);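 also: plate controls were DMSO vehicle wells for no effect and artemisinin wells for full effect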; conditions: P. falciparum HB3 in erythrocytes, SYBR Green DNA, 72 h; at 28.5 µM (top of the series) unless noted
Procedure, shortened: as §1

[6] = High-throughput drug toxicity screening in the BPDCN cell line Gen2.2 (AID 1224824); conditions: Gen2.2 BPDCN cells; at 45.8 µM (top of the series) unless noted;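 also: cells exposed to compounds for 48 h before reading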
Procedure, shortened: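 CellTiter-Glo luminescence after 48 h compound exposure of Gen2.2 cells; percent activity set with DMSO as 100% and bortezomib (9.2 uM final) as 0%. Cells seeded at 500 per well, RPMI + 10% FBS, 37 °C.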

[7] = High-throughput drug toxicity screening in the BPDCN cell line Cal-1 (AID 1224825); conditions: Cal-1 BPDCN cell viability, qHTS; at 45.8 µM (top of the series) unless noted
Procedure, shortened: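 Percent activity derived from CellTiter-Glo luminescence, scaling DMSO to 100% and 9.2 uM final bortezomib to 0%. BPDCN Cal-1 cells (500/well, RPMI plus 10% FBS) incubated with compounds 48 hours at 37C before reading.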

[8] = qHTS profiling for inhibitors of Plasmodium falciparum (3D7) proliferation (AID 743322);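 also: infected erythrocytes exposed to compound for 72 h before lysis; 100% = DMSO vehicle wells and 0% = 0.29 µM artemisinin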; conditions: P. falciparum 3D7 proliferation; at 28.7 µM (top of the series)
Procedure, shortened: as §1

[9] = qHTS profiling for inhibitors of Plasmodium falciparum (DD2) proliferation (AID 743323); conditions: lower = more inhibition; at 28.7 µM (top of the series)
Procedure, shortened: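 SYBR Green fluorescence (ex 485, em 535 nm) of lysed cultures gives parasite DNA content; wells normalized to artemisinin (0.29 uM) and DMSO controls. Infected red cells: 0.3% parasitemia, 2.5% hematocrit, 72 h, 37 C.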

[10] = qHTS profiling for inhibitors of Plasmodium falciparum (HB3) proliferation (AID 743324; active = well fitted curve in the direction sought with a large enough effect; an effect the other way counts as inactive or inconclusive;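 also: 100% = DMSO vehicle wells and 0% = artemisinin-treated control wells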); conditions: Plasmodium falciparum HB3 blood-stage proliferation; at 28.7 µM (top of the series)
Procedure, shortened: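 SYBR Green fluorescence (485 ex/535 em) of lysed cultures, incubated overnight at room temperature in the dark, quantifies parasite DNA. Infected erythrocytes at 0.3% parasitemia and 2.5% hematocrit were exposed 72 h; values normalized to DMSO and 0.29 uM artemisinin controls.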

SMILES	Potency [1]	parasite growth, % of DMSO control [2]	parasite growth remaining, % of DMSO control (lower = more inhibition) [3]	parasite growth, % of control (lower = inhibition) [4]	growth, % of control [5]	cell viability, % of control (lower = more cytotoxic) [6]	viability (% of control) [7]	remaining parasite growth % (stronger effect = lower value) [8]	activity, percent of control [9]	remaining proliferation (% of control), lower = more inhibition [10]
O=C(O)c1cc(=O)[nH]c(=O)[nH]1	inactive	101%	144%	89%	107%	184%	128%			
CN(C)CCc1c[nH]c2ccc(CS(=O)(=O)N3CCCC3)cc12		94.3%	92.8%	86.7%	70.4%	25%	93.3%			
COc1cc([C@@H]2c3cc4c(cc3[C@H](O)[C@H]3COC(=O)[C@H]23)OCO4)cc(OC)c1OC						7.94%	8.85%			
CCCCS(=N)(=O)CCC(N)C(=O)O (centres undefined)			94.1%	193%	102%	17.3%	34.2%	88.1%	31.7%	88%
Cc1nnc(NS(=O)(=O)c2ccc(N)cc2)s1	inactive	22.2%	17.6%	8.26%	38.9%	114%	13.2%			
CC1=NN(c2ccccc2)C(=O)C1	inactive		94.6%	86.2%	103%	112%	99.8%			
CC[C@H](C)C(=O)O[C@H]1C[C@@H](C)C=C2C=C[C@H](C)[C@H](CC[C@@H]3C[C@@H](O)CC(=O)O3)[C@H]21	inactive	73.9%	103%	83.7%	85.6%	8.11%	84.4%			
O=C(O)CCn1c2c(c3ccccc31)C[C@H](NS(=O)(=O)c1ccc(F)cc1)CC2						124%	118%			
CC1(C)[C@H](C(=O)O)N2C(=O)C[C@H]2S1(=O)=O						240%	103%			
Cc1noc(NS(=O)(=O)c2ccc(N)cc2)c1C	inactive	96.2%	98.9%	103%	98.2%	138%	96.8%			
CCn1cc(C(=O)O)c(=O)c2cc(F)c(N3CCNCC3)cc21						113%	104%			
Clc1ccccc1CN1CCc2sccc2C1						91.7%				
CC(C)C[C@H](NC(=O)[C@H](CCc1ccccc1)NC(=O)CN1CCOCC1)C(=O)N[C@@H](Cc1ccccc1)C(=O)N[C@@H](CC(C)C)C(=O)[C@@]1(C)CO1		5.1%	7.08%		6.02%	5.77%	3.67%	-0.503%	-1.29%	0.46%
Cc1c(-c2ccc(O)cc2)n(Cc2ccc(OCCN3CCCCCC3)cc2)c2ccc(O)cc12						158%	121%			
CN(C)c1ccc(C(=C2C=CC(=[N+](C)C)C=C2)c2ccc(N(C)C)cc2)cc1	25.1 µM (active) and 35.5 µM (active)	2.71%	5.08%		2.46%	1.19%	1.42%			
NNC(=O)c1ccncc1	inactive	5.29%	8.99%		2.55%	88.1%	99.3%			
CCC(C)(C)c1ccc(CC(C)CN2C[C@@H](C)O[C@@H](C)C2)cc1 (some centres undefined)		17.4%	82.2%	39%	26.4%	129%	108%			
S=P(N1CC1)(N1CC1)N1CC1	inactive	11.7%	24.7%	15.4%	3.94%	92%	27.1%			
N[C@@H](Cc1ccc(O)c(O)c1)C(=O)O	inactive		114%	64.9%	84%	94.2%	93.8%			
O=C(N[C@H](CO)[C@H](O)c1ccc([N+](=O)[O-])cc1)C(Cl)Cl	inactive		100%	83.1%	105%	136%	116%			
CCc1cc(C(N)=S)ccn1	inactive		10.5%	6.58%	2.68%	139%	95.1%			
NC(N)=NC(N)=NCCc1ccccc1	inactive		38.8%	47%	50.7%	88%	75.1%			
O=S(=O)(c1cccc2cnccc12)N1CCCNCC1						21.4%	94.6%			
N=C(N)c1ccc(OCCCCCOc2ccc(C(=N)N)cc2)cc1	inactive		6.09%	15.7%	3.03%	272%	39.6%			
CCN(CC)CC#CCOC(=O)C(O)(c1ccccc1)C1CCCCC1 (centres undefined)		14.3%	58.4%	16.6%	11.2%	205%	104%			
Cc1oc(=O)oc1CN1CCN(c2cc3c(cc2F)c(=O)c(C(=O)O)c2n3C(C)S2)CC1 (centres undefined)		24.1%	12.9%	9.67%	24.3%	162%	103%			
NC1(c2ccc(-c3nc4ccn5c(=O)[nH]nc5c4cc3-c3ccccc3)cc2)CCC1			17.9%		8.07%	7.66%	4.61%	36.9% and -1.39%	14.1% and -0.386%	

SMILES	Potency [1]	parasite growth, % of DMSO control [2]	parasite growth remaining, % of DMSO control (lower = more inhibition) [3]	parasite growth, % of control (lower = inhibition) [4]	growth, % of control [5]	cell viability, % of control (lower = more cytotoxic) [6]	viability (% of control) [7]	remaining parasite growth % (stronger effect = lower value) [8]	activity, percent of control [9]	remaining proliferation (% of control), lower = more inhibition [10]
CCN(CC)CCn1c(=O)c(Cc2ccc(OC)cc2)nc2ccccc21		206%	46.8%	28.1%	149%	115%	94.1%	41.3%	89.9%	
CC1=C(C(=O)O)N2C(=O)[C@@H](NC(=O)C(N)c3ccccc3)[C@H]2SC1 (some centres undefined)		101%	95.4%	151%	108%	114%	12.1%			
OC(Cn1cncn1)(Cn1cncn1)c1ccc(F)cc1F	inactive		101%			66.2%	114%			
CC(=O)[C@H]1CC[C@H]2[C@@H]3CCC4=CC(=O)CC[C@]4(C)[C@H]3CC[C@]12C	inactive					83%	79.9%			
Cc1ccnc2c1NC(=O)c1cccnc1N2C1CC1	inactive					1.63%	7.09%			
O=C(O)c1cn(C2CC2)c2cc(N3CCNCC3)c(F)cc2c1=O		75.2%	85.5%	67.8%	76.4%	138%	103%	95%	90.7%	92.1%
Cc1ncc([N+](=O)[O-])n1CCO	inactive	88.2%	101%	96.3%	85.1%	180%	76.6%			
COc1ncnc(NS(=O)(=O)c2ccc(N)cc2)c1OC		170%	105%		747%	106%	96.2%	82.4%	85.3%	
CC(C)OC(=O)OCOP(=O)(CO[C@H](C)Cn1cnc2c(N)ncnc21)OCOC(=O)OC(C)C						162%	42.8%			
O=NN(CCCl)C(=O)NC1CCCCC1						110%	102%			
COc1cc2ncnc(Nc3cccc(Cl)c3)c2cc1OC		8.74%	27%	24.1%	4.11%	115%	39.5%			
O=C(O)CSCC(=O)NC1CCSC1=O (centres undefined)		102%	139%	124%	99.2%	118%	112%			
Cn1nnc2c(C(N)=O)ncn2c1=O		97.2%	86.5%	120%	98.2%	79.7%	80.1%			
CC(C)(C)C(=O)OCOP(=O)(COCCn1cnc2c(N)ncnc21)OCOC(=O)C(C)(C)C		68.2%	96.8%	97.4%	82.4%	3.53%	2.56%			
C[C@@H]1CN(c2c(F)c(N)c3c(=O)c(C(=O)O)cn(C4CC4)c3c2F)C[C@H](C)N1		55.7% [at 9.64 µM]	83% [at 9.64 µM]	34.1% [at 9.64 µM]	72.3% [at 9.64 µM]	89.9% [at 23.2 µM]	107% [at 23.2 µM]			
CC(C(=O)O)c1ccc2c(c1)CC(=O)c1ccccc1S2 (centres undefined)		69.8%	92.6%	187%	97.8%	113%	19.4%			
Cc1ccc(S(=O)(=O)N[C@@H](Cc2ccccc2)C(=O)CCl)cc1		90.3%	91.3%	79.2%	84.3%	4.27%	3.45%			
CCCN[C@H]1CCc2nc(N)sc2C1		5.95%	92.8%		6.99%	133%	78%			
CC(C)NCC(O)c1ccc(NS(C)(=O)=O)cc1 (centres undefined)		44.4%	94.6%	30.5%	52.5%	203%	120%			
COc1ccc(C(=O)CC(=O)c2ccc(C(C)(C)C)cc2)cc1		9.04%	88.2%	6.24%	2.68%	5.71%	5.54%			
Nc1ccc(S(=O)(=O)Nc2ccccn2)cc1		89.8%	89.4%	84.7%	54.6%	123%	112%			
CO[C@@H]1[C@@H](OC(N)=O)[C@@H](O)[C@H](Oc2ccc3c(O)c(NC(=O)c4ccc(O)c(CC=C(C)C)c4)c(=O)oc3c2C)OC1(C)C		61%	75.8%	39.2%	45.7%	13.9%	44%			
COc1cnc(NS(=O)(=O)c2ccc(N)cc2)nc1		87.5%	95.4%	79.9%	58.8%	32.7%	21.6%			
NC(=O)N1c2ccccc2CC(=O)c2ccccc21		92.2%	96.7%	187%	102%	104%	112%			
CCCc1cc(C(N)=S)ccn1		6.05%	65.8%	14%	6.05%	119%	93.7%			
CC(N)C12CC3CC(CC(C3)C1)C2 (centres undefined)		76.2%	12.6%	32.1%	96.9%	175%	105%			
C#CCN[C@@H]1CCc2ccccc21		95.8%	129%	95.4%	103%	153%	57.2%			
